# Assay outcomes as filed in PubChem.
# PLCg1 inh: inhibitors of human phospholipase C gamma1; inhibition, % at 12.2 µM; 370,000 tested, 0.84% active; purified PLC-gamma1, fluorogenic substrate, fluorescence; in the data active = inhibition above about 9.5%
# PLC-beta3 inh: inhibitors of human phospholipase C beta3; 370,000 tested, 0.18% active; inhibition, % at 12.2 µM; Purified PLC-beta3, fluorogenic substrate, fluorescence; Q01970; in the data active = inhibition above about 11%
# ADAM17 inh: inhibitors of human ADAM17; P78536; recombinant ADAM17, EDANS/DABCYL FRET peptide cleavage; inhibition, % at 6.95 µM; 370,000 tested, 0.83% active;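 active = inhibition above the mean of compounds lying between control limits plus 3 SD, set per campaign, cut at about 8.5% in these data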
# proKLK7 act: proKLK7 (human) activation, primary screen; P49862; purified proKLK7, EDANS-DABCYL substrate fluorescence; 100% is mature enzyme control, 0% vehicle; activation, % at 7 µM; 370,000 tested, 0.9% active; AID 652039;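 active = activation above the mean of all tested compounds plus 3 SD, computed per campaign excluding outliers beyond control limits, cut at about 13% in these data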
# ADAM10 inh: inhibits human ADAM10; O14672; recombinant ADAM10, EDANS/DABCYL FRET peptide cleavage, 3 h; inhibition, % at 7 µM; 370,000 tested, 0.62% active;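 active = inhibition above a per-campaign cutoff equal to the mean of compounds falling between control-based bounds plus 3 SD, cut at about 20% in these data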
# ADAM10 ctr: counter-screen for ADAM17 exosite inhibitors: inhibitors of human ADAM10 | shares compounds with ADAM17 inh | recombinant ADAM10, EDANS/DABCYL FRET peptide cleavage, 3 h | 2,900 tested, 47% active | inhibition, % at 6.95 µM;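 active = mean inhibition over the triplicate runs exceeds the activity threshold set in the earlier primary screen, cut at about 20% in these data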
# ADAM17 confirm: confirmation of inhibitors of human ADAM17 | recombinant ADAM17, EDANS/DABCYL QFRET peptide cleavage | 2,900 tested, 65% active | shares compounds with ADAM17 inh | inhibition, % at 6.95 µM;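 active = mean inhibition across replicates above the hit cutoff set in the primary screen, cut at about 8.5% in these data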
# Hits are given with their value; n = inactive; x = no result shown. In the library only some 2.9% were active in any assay of this set; here they are far more common.
SMILES,PLCg1 inh,PLC-beta3 inh,ADAM17 inh,proKLK7 act,ADAM10 inh,ADAM10 ctr,ADAM17 confirm
CC(C)(C)OC(=O)C[C@@H]1C/C=C\C[C@@H](CC(=O)N(CCO)Cc2ccccc2)C(=O)N[C@@H](c2ccccc2)COC1=O,n,n,n,n,n,x,x
CCN(CCNC(=O)Nc1ccc(Cl)cc1)c1ccccc1,n,n,9.8,n,n,37.1,18.9
O=C(Nc1cccc(Cl)c1)c1cccc(Oc2ccc([N+](=O)[O-])cc2Cl)c1,n,n,9.7,n,n,22.9,15.1
COC(=O)c1ccc(-n2c(C)cc(C(=O)CSc3ccc(NC(C)=O)cc3)c2C)cc1,n,n,9.0,n,n,22,16
COc1ccccc1C(=O)Nc1nnc(S(=O)(=O)N(C)Cc2ccccc2)s1,n,n,n,n,n,x,x
COC(=O)[C@]12C[C@H](CC(=O)NCc3ccc(C)o3)C(=O)N(Cc3cccc4ccccc34)C1=C[C@H](C(C)C)O[C@@H]2C1CC1,n,n,11,n,n,n,8.9
O=C(CSc1nnc(SCc2cccc3ccccc23)s1)N/N=C/c1c[nH]c2ccccc12,n,n,12,n,n,n,9.9
COc1ccc(NS(=O)(=O)c2cccc(C(=O)N/N=C/c3cn(-c4ccccc4)nc3-c3ccccc3)c2)cc1,n,n,n,n,n,x,x
CCN(CC)S(=O)(=O)c1cc(NC(=O)Cc2ccc(S(=O)(=O)N3CCOCC3)s2)ccc1Cl,n,n,9.9,n,n,n,12
CCOC(=O)[C@]12CCCC=C1N(CCCOC)C(=O)[C@@H]2CC(=O)N1CCN(C(=O)c2ccco2)CC1,n,n,n,n,n,x,x
COc1ccc([N+](=O)[O-])cc1NC(=O)C(C)c1ccccc1 (stereo not drawn),n,n,n,n,n,x,x
Cc1ccc(Cn2c(=O)c3c(nc4n3CCCN4Cc3ccccc3)n(C)c2=O)cc1,n,n,10,n,n,n,n
COc1ccccc1C1N(c2ccc(Cl)cc2)C(=O)C2CCCN21 (stereo not drawn),n,n,9.8,n,n,n,n
O=C(NCCc1nc2ccccc2n1CCOc1ccc2cccnc2c1)C1CCCCC1,n,n,n,x,n,x,x
Cc1nc(SCC(=O)N(C)c2ccccc2)[nH]c(=O)c1C,n,n,n,x,n,x,x
CCN(Cc1ccccc1)CC(O)COC(c1ccc(OC)cc1)c1ccc(OC)cc1 (stereo not drawn),n,n,11,n,n,n,n
C=CCn1nc(C(=O)Nc2ccc(OC)cc2)cc1-c1sc(NC(=O)c2ccccc2)nc1C,n,n,n,n,n,x,x
COc1ccccc1-c1csc(C(O)(c2ccccc2)C(F)(F)F)n1 (stereo not drawn),n,n,10.3,n,n,33.6,19.0
COC(=O)c1cc(C(=O)OC)n(Cc2ccc(C)cc2)c1C,n,n,9.2,n,n,n,n
Cc1cc(C(=O)Nn2c(-c3ccc(Br)cc3)nc3ccccc3c2=O)ccc1[N+](=O)[O-],n,n,8.9,n,n,24.3,11.9
COc1cccc(CNc2ccc([N+](=O)[O-])cc2C)c1,n,n,12,n,n,n,12
O=C(Nc1cccc(Cl)c1)c1ccc(F)c(S(=O)(=O)NCc2ccc3c(c2)OCO3)c1,n,n,8.7,n,n,24,13
Cc1ccc(NC(=O)COC(=O)c2cc(C)nc3ccccc23)c([N+](=O)[O-])c1,n,n,n,n,n,x,x
CCOC(=O)NC[C@@]1(C(=O)OC)CC(=O)N(C)[C@@H]1c1ccccc1,n,n,n,n,n,x,x
C[C@@H]1CN(C(=O)OC(C)(C)C)CCN1c1ccc(Br)c(C#N)c1,n,n,n,n,n,x,x
O=C(Cc1ccc(S(=O)(=O)N2CCCCC2)s1)Nc1ccc(F)c(F)c1,n,n,10.0,n,n,36,13
CCC(CC)C(=O)Nc1c(C(=O)N2CCN(c3ccccc3)CC2)oc2ccccc12,n,n,9.3,n,n,n,n
COc1ccc(-c2noc(C3CCCN(C(=O)Nc4ccc(C)c(F)c4)C3)n2)cc1 (stereo not drawn),n,n,9.8,n,n,n,9.2
